{
  "source": "PubChem BioAssay AID493191",
  "about": "(Broad Institute, 2011)",
  "note": "Hit rate of the full screen: of about 1,300 compounds, about 330 (25%) were called active. The rule behind the calls is not given here. These entries were drawn from the full list. Measured potencies and affinities stand elsewhere.",
  "data": [
    {"experiment": "growth inhibition of MALME3 cells – cell-based, CellTiter-Glo, cherry-picked, orthogonal assay for MITF inhibitor project, dose response (AID 493191)", "settings": "MALME3 melanoma viability, CellTiter-Glo luminescence, 24 h; series mostly up to 35 µM; activity change, negative = inhibition: at the top concentration", "values": [
      {"smiles": "C=CCNC(=O)c1ccc2nc(Cc3ccc(OC)cc3)oc2c1", "activity change, negative = inhibition": "18.7% (inactive)"},
      {"smiles": "Cc1ccc(C(=O)N/C(=C\\c2ccc(-c3ccccc3[N+](=O)[O-])o2)C(=O)NCCCN(C)C)cc1", "activity change, negative = inhibition": "-45.4% (inactive)"},
      {"smiles": "Cc1ccc(C(=O)N/C(=C\\c2ccc(-c3ccccc3[N+](=O)[O-])o2)C(=O)NCCN(C)C)cc1", "activity change, negative = inhibition": "-10.2% (inactive)"},
      {"smiles": "CN(C)CCNC(=O)/C(=C/c1ccc(-c2ccc(Cl)cc2)o1)NC(=O)c1ccccc1", "activity change, negative = inhibition": "-17.3% (inactive)"},
      {"smiles": "CCOc1ccc(-n2c(-c3ccc(OC)cc3)c[n+]3c2CCCCC3)cc1", "activity change, negative = inhibition": "-35.1% (inactive)"},
      {"smiles": "CCN(CC)C(=O)CCCOc1ccc(Cl)cc1Cl", "activity change, negative = inhibition": "-1.7% (inactive)"},
      {"smiles": "Cc1nc2nc(C)c(NS(=O)(=O)c3ccc4c(c3)CCCC4)c(=O)n2[nH]1", "activity change, negative = inhibition": "-2.75% (inactive)"},
      {"smiles": "Cc1cccnc1NC(=O)NC(=O)c1ccc(C(C)(C)C)s1", "activity change, negative = inhibition": "17.4% (inactive)"},
      {"smiles": "N#Cc1c(NC(=O)CSc2ncn[nH]2)sc2c1CCCC2", "activity change, negative = inhibition": "6.43% (inactive)"},
      {"smiles": "N#Cc1c(NC(=O)CSc2ncn[nH]2)sc2c1CCCCC2", "activity change, negative = inhibition": "-2.54% (inactive)"},
      {"smiles": "Cn1nnnc1Sc1ncnc2scc(-c3cccs3)c12", "activity change, negative = inhibition": "-17.8% (inactive)"},
      {"smiles": "Cc1ccc(-c2nc(-c3ccncc3)no2)cc1C", "activity change, negative = inhibition": "9.82% (inactive)"},
      {"smiles": "O=C(Nc1cccnc1Cl)c1cc(-c2ccco2)on1", "activity change, negative = inhibition": "6.82% (inactive)"},
      {"smiles": "CCN(CC)S(=O)(=O)c1cccc(C(=O)N/N=C(\\C)c2ccc(O)cc2O)c1", "activity change, negative = inhibition": "-12.5% (inactive)"},
      {"smiles": "COc1cc(CN2CCC(C(=O)NCCC(C)C)CC2)ccc1OCc1ccccc1", "activity change, negative = inhibition": "-8.83% (inactive)"},
      {"smiles": "O=C(Nc1ccc(Nc2ccncc2)cc1)c1ccc([N+](=O)[O-])cc1", "activity change, negative = inhibition": "-12.4% (inactive)"},
      {"smiles": "O=C(Nc1ccc(Cl)cc1)N1CC=CCC1", "activity change, negative = inhibition": "10.8% (inactive)"},
      {"smiles": "COc1ccc2oc(=N)c(C(=O)Nc3ccccc3Cl)cc2c1", "activity change, negative = inhibition": "-2.03% (inactive)"},
      {"smiles": "CCCCOc1ccc(-c2nnn(C(C)(C)C(=O)OC)n2)cc1", "activity change, negative = inhibition": "2.96% (inactive)"},
      {"smiles": "CC1=C/C(=N\\NC(=S)Nc2cccnc2)CC(C)(C)C1", "activity change, negative = inhibition": "-5.66% (inactive)"},
      {"smiles": "COc1cccc(/C=N/Nc2ncnc3c2ncn3Cc2ccccc2)c1O", "activity change, negative = inhibition": "-8.07% (inactive)"},
      {"smiles": "COc1ccc(/C=N/N=C2/SCC(=O)N2Cc2ccccc2)cc1", "activity change, negative = inhibition": "7.98% (inactive)"},
      {"smiles": "N#Cc1ccc(-c2cccnc2)nc1SCC(=O)c1ccccc1", "activity change, negative = inhibition": "-6.34% (inactive)"},
      {"smiles": "COc1ccccc1N1CCN(/N=C/c2ccc([N+](=O)[O-])cc2)CC1", "activity change, negative = inhibition": "8.57% (inactive)"},
      {"smiles": "O=C(c1ccc([N+](=O)[O-])s1)N1CCCc2ccccc21", "activity change, negative = inhibition": "-12% (inactive)"},
      {"smiles": "O=Cc1ccc(N2Cc3ccccc3C2)cc1", "activity change, negative = inhibition": "-8.49% (inactive)"},
      {"smiles": "COc1ccccc1N1CCN(/N=C\\c2ccccc2)CC1", "activity change, negative = inhibition": "-2.09% (inactive)"},
      {"smiles": "Cc1ccc(-c2cc3onc(-c4ccccc4)c3c(=O)n2C)cc1", "activity change, negative = inhibition": "-8.74% (inactive)"},
      {"smiles": "CC(=O)CSc1ccc(-c2nc3cc(C)c(C)cc3[nH]2)cn1", "activity change, negative = inhibition": "1.88% (inactive)"},
      {"smiles": "O=C(O)c1ccc(Nc2nc3c(s2)CCCC3)cc1", "activity change, negative = inhibition": "-11.1% (inactive)"},
      {"smiles": "CC(C)(C)c1ccc(-c2noc(CCC(=O)NCc3ccco3)n2)cc1", "activity change, negative = inhibition": "8.27% (inactive)"},
      {"smiles": "Cc1ccc(C(=O)Nc2ccccc2Cl)cc1", "activity change, negative = inhibition": "-2.44% (inactive)"},
      {"smiles": "Cc1ccc(OCCCCN2CCCCC2)c(Br)c1", "activity change, negative = inhibition": "-0.175% (inactive)"},
      {"smiles": "COc1ccc(Br)cc1C(C[N+](=O)[O-])c1c(N)n(C)c(=O)n(C)c1=O", "note": "(centres undefined)", "activity change, negative = inhibition": "-38.4% (inactive)"},
      {"smiles": "Cc1ccc2nc(NC(=O)CCCC(=O)O)sc2c1", "activity change, negative = inhibition": "3.35% (inactive)"},
      {"smiles": "CN(C)CCCN(C(=O)c1ccc(Cl)s1)c1nc2cc3c(cc2s1)OCO3", "activity change, negative = inhibition": "-27.2% (inactive)"},
      {"smiles": "CN(Cc1ccccc1)C1=CC(=[N+]2CCCC2)CC(C)(C)C1", "activity change, negative = inhibition": "-29.5% (inactive)"},
      {"smiles": "CN(C)c1cc[n+](CC(=O)c2ccc(-c3ccccc3)cc2)cc1", "activity change, negative = inhibition": "-30.2% (inactive)"},
      {"smiles": "CCN(CC)Cc1c(O)ccc2c1O/C(=C\\C=C\\c1ccccc1)C2=O", "activity change, negative = inhibition": "1.3% (inactive)"},
      {"smiles": "CN(CC(=O)N1CCCCCC1)S(=O)(=O)c1ccccc1", "activity change, negative = inhibition": "-9.21% (inactive)"},
      {"smiles": "Cc1cc(C)c2ccc(N)nc2c1O", "activity change, negative = inhibition": "-10.6% (inactive)"},
      {"smiles": "CN(C)c1ccc(/C=C/c2cccc[n+]2[O-])cc1", "activity change, negative = inhibition": "1.08% (inactive)"},
      {"smiles": "O=C(CCl)Nc1cn(-c2ccccc2)nc1-c1ccccc1", "activity change, negative = inhibition": "-39.9% (inactive)"},
      {"smiles": "Cc1nn2c(N)c(-c3ccccc3)cnc2c1-c1ccccc1", "activity change, negative = inhibition": "-1.78% (inactive)"},
      {"smiles": "Brc1ccc(-c2cn3cccnc3n2)cc1", "activity change, negative = inhibition": "19.9% (inactive)"},
      {"smiles": "CC1CCCC(C)N1CCCNC(=O)c1cc2c(s1)-c1ccccc1OC2", "note": "(centres undefined)", "activity change, negative = inhibition": "-42% (inactive)"},
      {"smiles": "O=C(/C=C\\Nc1ccc2c(c1)OCO2)c1ccccn1", "activity change, negative = inhibition": "-33% (inactive)"},
      {"smiles": "CC1CN(N=Cc2ccc([N+](=O)[O-])o2)C(=N)O1", "note": "(centres undefined)", "activity change, negative = inhibition": "-38.8% (inactive)"},
      {"smiles": "CCN(CC)S(=O)(=O)c1cccc(C(=O)N/N=C/c2ccc([N+](=O)[O-])o2)c1", "activity change, negative = inhibition": "-68.6% (inactive)"},
      {"smiles": "O=[N+]([O-])c1ccc(/C=N/Nc2ccnc3cc(Cl)ccc23)o1", "activity change, negative = inhibition": "-25.8% (inactive)"},
      {"smiles": "CC(C)C(NC(=O)OCc1ccccc1)C(=O)OCC(=O)N1CCCCC1", "note": "(centres undefined)", "activity change, negative = inhibition": "13.4% (inactive)"},
      {"smiles": "O=C(NC(=S)NCc1ccccc1)c1ccccc1", "activity change, negative = inhibition": "-1.25% (inactive)"},
      {"smiles": "CCOc1ccc(-n2c(O)c(/C=N/Nc3nc(C)cc(C)n3)c3ccccc3c2=O)cc1", "activity change, negative = inhibition": "-11.6% (inactive)"},
      {"smiles": "COc1ccc(Nc2oc(-c3ccc(OC)cc3)nc2C#N)cc1", "activity change, negative = inhibition": "12.9% (inactive)"},
      {"smiles": "O=C(N/N=C/c1ccccc1)c1ccco1", "activity change, negative = inhibition": "-6.51% (inactive)"},
      {"smiles": "Cc1cc(C(=O)N/N=C/c2ccc([N+](=O)[O-])o2)c(C)o1", "activity change, negative = inhibition": "-46% (inactive)"},
      {"smiles": "CC1CCN(C(=O)c2cc3ccccc3o2)CC1", "activity change, negative = inhibition": "5.53% (inactive)"},
      {"smiles": "O=C(Nc1nc2ccccc2s1)Nc1ccc(F)cc1F", "activity change, negative = inhibition": "1.35% (inactive)"},
      {"smiles": "O=C(Nc1cnc2ccccn2c1=O)c1ccc(F)cc1", "activity change, negative = inhibition": "7.32% (inactive)"},
      {"smiles": "O=C(N/N=C/c1cccc(Oc2ccc([N+](=O)[O-])cc2[N+](=O)[O-])c1)c1cncc(Br)c1", "activity change, negative = inhibition": "-17.8% (inactive)"},
      {"smiles": "COc1cccc(/C=N/Nc2nc3ccccc3[nH]2)c1OC", "activity change, negative = inhibition": "3.26% (inactive)"},
      {"smiles": "C[C@H]1CCC[C@]2(C)C[C@H]3OC(=O)C(CN4CCCCCC4)[C@H]3C=C12", "note": "(some centres undefined)", "activity change, negative = inhibition": "-14.2% (inactive)"},
      {"smiles": "O=C(COC(=O)C1=COCCO1)Nc1c(F)cccc1F", "activity change, negative = inhibition": "6.62% (inactive)"},
      {"smiles": "COc1cc(NC(=O)COc2cc(O)c3c(c2)OC(C)(C)CC3=O)cc(OC)c1OC", "activity change, negative = inhibition": "-9.31% (inactive)"},
      {"smiles": "O=C(Nc1ccccc1Cl)Nc1cccc2cccnc12", "activity change, negative = inhibition": "-20.8% (inactive)"},
      {"smiles": "O=C(CCCCC(=O)NN=Cc1ccccc1O)NN=Cc1ccccc1O", "activity change, negative = inhibition": "-4.07% (inactive)"},
      {"smiles": "Cn1cccc1-c1cc(C(=O)N/N=C/c2cc(Br)ccc2O)[nH]n1", "activity change, negative = inhibition": "-9.81% (inactive)"},
      {"smiles": "O=C(N/N=C/c1cc(Br)ccc1O)c1ccncc1", "activity change, negative = inhibition": "-32.5% (inactive)"},
      {"smiles": "Oc1ccccc1/C=N/Nc1cccc2cccnc12", "activity change, negative = inhibition": "-2.28% (inactive)"},
      {"smiles": "Cc1nc(NC(=O)C2CC2)sc1C(=O)Nc1ccccc1Cl", "activity change, negative = inhibition": "-0.052% (inactive)"},
      {"smiles": "COc1ccc(C(=O)/C=C(\\C)Nc2ccc3c(c2)OCO3)cc1", "activity change, negative = inhibition": "-1.82% (inactive)"},
      {"smiles": "COc1cc(C2C(C#N)=C(N)Oc3cc4c(cc32)OCO4)cc(OC)c1OC", "note": "(centres undefined)", "activity change, negative = inhibition": "10.1% (inactive)"},
      {"smiles": "CCOc1ccc(NC(=O)Nc2cccc(C(=O)O)c2)cc1", "activity change, negative = inhibition": "-33.2% (inactive)"},
      {"smiles": "O=C(Nc1nnc(Cc2ccccc2)s1)c1ccccc1", "activity change, negative = inhibition": "12.2% (inactive)"}
    ]}
  ]
}
